According to PubChem BioAssay (NCI):
Compounds without any hit were thinned out: in the full panel of roughly 83,000, 20% have a hit.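 The endpoint reported here, percent growth, reads 100 for growth as untreated, 0 for no net growth and -100 for all cells dead.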 The source made the active and inactive calls. Rule for the calls: active = growth percent below 10; inactive = the rest.

Legend:
Test in all cases: NCI-60 one-dose screen, 48 h (100 = growth as untreated, 0 = no growth, -100 = all killed)
Conditions in all cases: 10 µM unless noted
SK-MEL-2 melanoma = test system: SK-MEL-2 melanoma
EKVX NSCLC = test system: EKVX NSCLC
SN12C renal = test system: SN12C renal
UO-31 renal = test system: UO-31 renal
TK-10 renal = test system: TK-10 renal
ACHN renal = test system: ACHN renal
CAKI-1 renal = test system: CAKI-1 renal
A498 renal = test system: A498 renal
CCRF-CEM leukemia = test system: CCRF-CEM leukemia
MOLT-4 leukemia = test system: MOLT-4 leukemia

Measured: growth

Nc1c(C(=O)Nc2cccc3c2OCCO3)sc2nc3c(cc12)CN(Cc1ccccc1)CC3
inactive: SK-MEL-2 melanoma 56.2% | EKVX NSCLC 83.3% | SN12C renal 87.2% | UO-31 renal 60.4% | TK-10 renal 96.8% | ACHN renal 77.2% | CAKI-1 renal 55.3% | A498 renal 37.9% | CCRF-CEM leukemia 36.3% | MOLT-4 leukemia 52.5%

CC[C@H](Nc1ncnc(N)c1C(N)=O)c1nc2cccc(NCc3ccc(C(=O)NO)cc3)c2c(=O)n1-c1ccccc1
inactive: SK-MEL-2 melanoma 82.8% | EKVX NSCLC 99.7% | SN12C renal 81.5% | UO-31 renal 71.8% | TK-10 renal 69.9% | ACHN renal 91% | CAKI-1 renal 93.2% | A498 renal 90.8% | CCRF-CEM leukemia 33% | MOLT-4 leukemia 67.8%

COc1ccc(C/C(C)=C(\c2ccc(OCCN3CCCCCC3)cc2)c2ccc(OC(=O)C3CCCCC3)cc2)cc1
inactive: SK-MEL-2 melanoma 82.1% | EKVX NSCLC 83.5% | SN12C renal 57.1% | UO-31 renal 38.6% | TK-10 renal 86.4% | ACHN renal 80.8% | CAKI-1 renal 86.7% | A498 renal 80.4% | CCRF-CEM leukemia 49.7% | MOLT-4 leukemia 32.3%

CC(C)c1c(C(=O)Nc2ccccc2)c(-c2ccccc2)c(-c2ccc(F)cc2)n1CC[C@@H]1CC=CC(=O)O1
inactive: EKVX NSCLC 34.4% | TK-10 renal 28.5% | A498 renal 73.7%
active: SK-MEL-2 melanoma -55.9% | SN12C renal -15.5% | UO-31 renal -75.9% | ACHN renal -27.8% | CAKI-1 renal 4.73% | CCRF-CEM leukemia -29.1% | MOLT-4 leukemia -33.2%

N=c1c2ccccc2nc2n1CCCCC2
inactive: SK-MEL-2 melanoma 114% | EKVX NSCLC 103% | SN12C renal 104% | UO-31 renal 89.7% | TK-10 renal 123% | ACHN renal 105% | CAKI-1 renal 95.1% | A498 renal 121% | CCRF-CEM leukemia 92.9% | MOLT-4 leukemia 117%

CCCC(=O)Oc1ccc(/C(=C(/CC)Cc2ccccc2)c2ccc(OCCN3CCCC3)cc2)cc1
inactive: SK-MEL-2 melanoma 103% | EKVX NSCLC 81.4% | SN12C renal 99.4% | UO-31 renal 66.5% | TK-10 renal 87.8% | ACHN renal 87.3% | CAKI-1 renal 85.2% | A498 renal 71.9% | CCRF-CEM leukemia 84.4% | MOLT-4 leukemia 51.6%

C=C(C[n+]1ccccc1)[C@@H]1CC[C@]2(C(=O)OC)CC[C@]3(C)[C@H](CC[C@@H]4[C@@]5(C)CC[C@H](O)C(C)(C)[C@@H]5CC[C@]43C)[C@@H]12
inactive: SK-MEL-2 melanoma 100% | EKVX NSCLC 104% | SN12C renal 95.4% | UO-31 renal 74% | TK-10 renal 113% | ACHN renal 96.5% | CAKI-1 renal 90.6% | A498 renal 123% | CCRF-CEM leukemia 99% | MOLT-4 leukemia 101%

COc1ccc(/C=C2\CN(C(=O)CCN3CCC(=NO)CC3)C/C(=C\c3ccc(OC)cc3)C2=O)cc1
inactive: SK-MEL-2 melanoma 89.4% | EKVX NSCLC 28% | TK-10 renal 21.5% | CAKI-1 renal 11.3% | A498 renal 36.1%
active: SN12C renal -52% | UO-31 renal -87.7% | ACHN renal -41.7% | CCRF-CEM leukemia 0.63% | MOLT-4 leukemia 0.493%

CC(C)Oc1nc2c(c(=O)n(C)c(=O)n2C)n1C
inactive: SK-MEL-2 melanoma 107% | EKVX NSCLC 103% | SN12C renal 108% | UO-31 renal 91.3% | TK-10 renal 95.3% | ACHN renal 101% | CAKI-1 renal 100% | A498 renal 106% | CCRF-CEM leukemia 95.3% | MOLT-4 leukemia 94.4%

O=C(CO[N+](=O)[O-])Nc1ccc(C(=O)/C=C/c2ccc3c(c2)OCO3)cc1
inactive: SK-MEL-2 melanoma 119% | EKVX NSCLC 99.7% | SN12C renal 95.4% | UO-31 renal 77.1% | TK-10 renal 111% | ACHN renal 99.2% | CAKI-1 renal 93% | A498 renal 107% | CCRF-CEM leukemia 70% | MOLT-4 leukemia 99.7%

COc1ccc2[nH]c(=O)c(/C=C/C(=O)c3ccc(Nc4nccc(-c5ccc6ccccc6c5)n4)cc3)cc2c1
inactive: SK-MEL-2 melanoma 102% | EKVX NSCLC 107% | SN12C renal 94.5% | UO-31 renal 93.2% | TK-10 renal 103% | ACHN renal 103% | CAKI-1 renal 98% | A498 renal 89.7% | CCRF-CEM leukemia 86.4% | MOLT-4 leukemia 101%

COc1cc2c(c(OC)c1OC)-c1ccc(N=NC(N)=S)c(=O)cc1[C@@H](NC(C)=O)CC2
active: SK-MEL-2 melanoma -10.1% | A498 renal -10.9%
inactive: EKVX NSCLC 52.4% | SN12C renal 37% | UO-31 renal 60.9% | TK-10 renal 19% | ACHN renal 65.8% | CAKI-1 renal 64.4% | CCRF-CEM leukemia 15% | MOLT-4 leukemia 20%

CNCCCn1c2c(c3ccc([N+](=O)[O-])cc3c1=O)C(=O)c1cc(OC)cnc1-2
active: SK-MEL-2 melanoma -43.9% | EKVX NSCLC 4.21% | SN12C renal -29.7% | UO-31 renal -78.4% | TK-10 renal -23.9% | ACHN renal -65.2% | CAKI-1 renal -83.4% | A498 renal -97% | CCRF-CEM leukemia -31.9% | MOLT-4 leukemia -10.9%

CC(=O)OC1Oc2cc(C)c(C)cc2-c2oc(=O)c(-c3cc4ccc(N(C)C)cc4oc3=O)cc21 (stereo not given)
active: MOLT-4 leukemia -17.4%
inactive: SK-MEL-2 melanoma 92.4% | EKVX NSCLC 41.5% | SN12C renal 84.2% | UO-31 renal 51.4% | TK-10 renal 89.6% | ACHN renal 103% | CAKI-1 renal 65.4% | A498 renal 57.8% | CCRF-CEM leukemia 54.9%

COc1ccc(C/C(C)=C(\c2ccc(Cl)cc2)c2ccc(OCCN3CCCCCC3)cc2)cc1
inactive: SK-MEL-2 melanoma 90.5% | EKVX NSCLC 91.7% | SN12C renal 78.3% | UO-31 renal 67.9% | TK-10 renal 90.3% | ACHN renal 86.4% | CAKI-1 renal 84.1% | A498 renal 92.1% | CCRF-CEM leukemia 61.6% | MOLT-4 leukemia 58.7%

COC(/C=C/c1ccc([N+](=O)[O-])cc1)OC
inactive: SK-MEL-2 melanoma 99% | EKVX NSCLC 101% | SN12C renal 92.8% | UO-31 renal 93.2% | TK-10 renal 103% | ACHN renal 107% | CAKI-1 renal 102% | A498 renal 111% | CCRF-CEM leukemia 39.6% | MOLT-4 leukemia 69.4%

CC[C@H](Nc1cc(C)nc(N)n1)c1nc2cccc(NCc3ccc(C(=O)NO)cc3)c2c(=O)n1-c1ccccc1
inactive: SK-MEL-2 melanoma 33.1% | EKVX NSCLC 64.3% | SN12C renal 29% | UO-31 renal 80.1% | TK-10 renal 32.1% | ACHN renal 79.9% | CAKI-1 renal 71.8%
active: A498 renal -3.63% | CCRF-CEM leukemia -11% | MOLT-4 leukemia -9.86%

O=C(O)c1ccc(=O)[nH]n1
inactive: SK-MEL-2 melanoma 116% | EKVX NSCLC 116% | SN12C renal 94.3% | UO-31 renal 88.3% | TK-10 renal 117% | ACHN renal 98.8% | CAKI-1 renal 109% | A498 renal 105% | CCRF-CEM leukemia 112% | MOLT-4 leukemia 89%

COc1ccccc1N1CCN(CCn2c(=O)c3c(c4ccccc4n3C)n(C)c2=O)CC1
inactive: SK-MEL-2 melanoma 60.2% | EKVX NSCLC 106% | SN12C renal 81.8% | UO-31 renal 77.6% | TK-10 renal 78.9% | ACHN renal 98.5% | CAKI-1 renal 101% | A498 renal 109% | CCRF-CEM leukemia 102% | MOLT-4 leukemia 88.1%

COc1cc2c(cc1O)CCc1cc(O)cc(OC)c1-2
inactive: SK-MEL-2 melanoma 88.6% | EKVX NSCLC 92.7% | SN12C renal 89.4% | UO-31 renal 95.3% | TK-10 renal 126% | ACHN renal 95.4% | CAKI-1 renal 94.8% | A498 renal 79.4% | CCRF-CEM leukemia 70.7% | MOLT-4 leukemia 74.7%

Brc1cccc(-c2nc(-c3ccc4c(c3)OCCO4)co2)c1
inactive: SK-MEL-2 melanoma 37.6% [25 µM] | EKVX NSCLC 51.5% [25 µM] | SN12C renal 54% [25 µM] | UO-31 renal 70% [25 µM] | TK-10 renal 84.7% [25 µM] | ACHN renal 85.4% [25 µM] | CAKI-1 renal 52.3% [25 µM] | A498 renal 23.5% [25 µM] | CCRF-CEM leukemia 51.6% [25 µM] | MOLT-4 leukemia 45.4% [25 µM]

Cn1c2ccccc2c2c3c(c4c5ccccc5n(CCCCCC#N)c4c21)C(=O)N(O)C3=O
inactive: SK-MEL-2 melanoma 34.5% | EKVX NSCLC 88.2% | SN12C renal 10.8% | TK-10 renal 42.1%
active: UO-31 renal 2.03% | ACHN renal -0.622% | CAKI-1 renal -32.3% | A498 renal -32% | CCRF-CEM leukemia 3.22% | MOLT-4 leukemia 1.13%

Nc1cccc(-c2nc3sccn3c2-c2ccnc(NCCCNS(=O)(=O)c3ccc(C(F)(F)F)cc3)n2)c1
inactive: EKVX NSCLC 21.1% | SN12C renal 12.8% | TK-10 renal 47.5% | CAKI-1 renal 18.3% | A498 renal 11.2%
active: SK-MEL-2 melanoma -21.7% | UO-31 renal -8.25% | ACHN renal 6.33% | CCRF-CEM leukemia 6.17% | MOLT-4 leukemia -29.6%

CC(C)C1=C[C@@]23CC[C@@H]4[C@](C)(CCC[C@@]4(C)C(=O)OCC#CCN4CCCC4)[C@H]2C[C@@H]1[C@H]1C(=O)OC(=O)[C@H]13
inactive: SK-MEL-2 melanoma 97.1% | EKVX NSCLC 86.4% | SN12C renal 93.2% | UO-31 renal 78.3% | TK-10 renal 101% | ACHN renal 95.9% | CAKI-1 renal 83.6% | A498 renal 78.5% | CCRF-CEM leukemia 85.7% | MOLT-4 leukemia 93.9%

CCOC(=O)c1c2c(n3ccc(NC(=O)CCN4CCOCC4)cc13)C(=O)c1ncccc1C2=O
inactive: SK-MEL-2 melanoma 30.9% | EKVX NSCLC 60.4% | SN12C renal 24.2% | UO-31 renal 36% | TK-10 renal 47% | ACHN renal 16.5% | CAKI-1 renal 21.5% | A498 renal 56.2% | CCRF-CEM leukemia 19.3% | MOLT-4 leukemia 18.6%

C[C@@H]1CC[C@@H]2[C@@H]1[C@H](OC(=O)/C=C/c1ccccc1)[C@]1(c3ccccc3)C[C@@H](OC(=O)CO)[C@@]2(C)O1
inactive: SK-MEL-2 melanoma 97.7% | EKVX NSCLC 88.4% | SN12C renal 21.8% | TK-10 renal 98.6% | CAKI-1 renal 15.4% | CCRF-CEM leukemia 93% | MOLT-4 leukemia 92.1%
active: UO-31 renal -68.1% | ACHN renal 4.8% | A498 renal -22.3%

O=C(/C=C\c1cccc([N+](=O)[O-])c1)c1ccccc1
inactive: SK-MEL-2 melanoma 100% | EKVX NSCLC 96.9% | SN12C renal 97.2% | TK-10 renal 68.1% | CAKI-1 renal 84.4% | A498 renal 91.4% | MOLT-4 leukemia 18.9%
active: UO-31 renal -64.5% | ACHN renal -50.1% | CCRF-CEM leukemia -23.9%
